Laboratory results published in PubChem BioAssay AID686978 (National Center for Advancing Translational Sciences (NCATS), 2013).
About 64,000 (15%) of roughly 420,000 compounds were called active. Roughly 27% stayed inconclusive and do not appear here. The call rests on the fitted dose curve; in most records, active means well fitted inhibition curve with a large enough effect; inconclusive means small, poorly fitted or top-dose-only effect; inactive means flat fitted curve, though single readings scatter. Only a sample is shown.

Assay: qHTS for Inhibitors of human tyrosyl-DNA phosphodiesterase 1 (TDP1): qHTS in cells in absence of CPT; further: nearly all actives have a fitted effect of over 55% in size
Conditions: DT40 Tdp1-/- hTDP1 cells, no CPT, ATP luminescence, 48 h; activity change, negative = growth inhibition: at 46.2 µM (top of the series)
Procedure, shortened: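 DT40 Tdp1-/-;hTDP1 cells, no CPT (DMSO vehicle only), 400 cells/well; compounds pin-transferred; ≥48 hr, 37 °C; CellTiter-Glo 30 min RT dark, luminescence read.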
On the % scale 0 is the no-effect control and ±100 the full control effect; potency means the concentration at half of the fitted maximal effect.

| Compound | activity change, negative = growth inhibition | Potency |
| --- | --- | --- |
| CCS(=O)(=O)c1ccc(C(=O)NC)c(Cl)c1Cl | 2.49% (inactive) |  |
| COc1cc(NS(=O)(=O)c2ccc(N=Cc3c(C)[nH]n(-c4ccccc4)c3=O)cc2)nc(OC)n1 | -22.1% (inactive) |  |
| CCN(CC)CCOc1ccc2c(c1)C(=NNC(=O)c1ccccn1)c1cc(OCCN(CC)CC)ccc1-2 |  | 3.26 µM (active) |
| Cc1cccc(N(CC(=O)N2CCCC2)S(C)(=O)=O)c1C | -9% (inactive) |  |
| Cc1ccc(S(=O)(=O)N(CC(O)CN2C(=O)NC(C)(C)C2=O)c2cccc([N+](=O)[O-])c2)cc1 (centres undefined) | -0.683% (inactive) |  |
| COc1cccc(-c2nc3nc(C)cc(C)n3c2NC2CCCCC2)c1 |  | 20.6 µM (active) |
| Cc1cccc(NC(=S)N2CCC(O)CC2)c1C | 3.36% (inactive) |  |
| C[C@@H]1C(c2ccc(F)cc2)=NN(c2ccc(Br)cc2)[C@H]1C(=O)N1CCOC1=O |  | 20.6 µM (active) |
| COc1cc(OC)cc(C(=O)OCC(=O)Nc2sccc2C(N)=O)c1 |  | 18.4 µM (active) |
| O=C(CC1CCCCC1)NCc1ccc(F)cc1 | -0.903% (inactive) |  |
| CC(=O)Oc1cccc(N2C(=O)CC(Nc3ccc(N4CCOCC4)cc3)C2=O)c1 (centres undefined) | 2.95% (inactive) |  |
| Cn1c(CSCC(=O)Nc2ccccc2)nnc1SCc1ccccc1 | -16.4% (inactive) |  |
| COc1ccc(OCC(O)CN(C)C(=O)C(C)Oc2ccccc2)cc1 (centres undefined) | -27.4% (inactive) |  |
| CC(OC(=O)c1ccc(Cl)cc1O)C(=O)NCCC1=CCCCC1 (centres undefined) | -14% (inactive) |  |
| CCCN(CC1CC1)C(=O)COC(=O)c1ccc(C)cc1O | 1.21% (inactive) |  |
| O=C(CSc1nccn1Cc1ccc(Cl)cc1)NCc1ccccc1 |  | 29.1 µM (active) |
| Cc1ccc(N2C(=O)CC(Sc3ncn[nH]3)C2=O)cc1 (centres undefined) |  | 4.61 µM (active) |
| CCOC(=O)c1ccccc1NC(=O)CSc1nc2ccccc2c(=O)[nH]1 | -14% (inactive) |  |
| Cc1sc2nc(SCC(N)=O)n(C)c(=O)c2c1C | -15.2% (inactive) |  |
| COc1ccc(-c2nnc(SCc3cccnc3)o2)cc1 | -15.2% (inactive) |  |
| CC1CCCCC1NCC(=O)Nc1ccccc1C(=O)Nc1ccccc1 (centres undefined) |  | 14.6 µM (active) |
| CC(C)c1nccn1S(=O)(=O)c1cc([N+](=O)[O-])ccc1Cl | -15% (inactive) |  |
| COC(=O)c1ccc([C@@H](O)[C@H](C)C(=O)CC(=O)OC(C)(C)C)cc1 | -16.3% (inactive) |  |
| O=C1CC2(CCCC2)C(=O)N1CN1CCN(S(=O)(=O)c2ccc(F)cc2F)CC1 | -2.62% (inactive) |  |
| COc1ccc(CNC(=O)CN2C(=O)NC3(CCCc4sccc43)C2=O)cc1 (centres undefined) | -2.19% (inactive) |  |
| O=C(O)CCn1c(Cc2ccccc2)nc2ccccc21 | 4.29% (inactive) |  |

| Compound | activity change, negative = growth inhibition | Potency |
| --- | --- | --- |
| O=S(=O)(c1ccccc1)N1CCc2ccccc21 | -7.81% (inactive) |  |
| Cc1cn(COC/C=C/c2ccccc2)c(=O)[nH]c1=O | -2.88% (inactive) |  |
| COc1ccccc1CCNC(=O)CN1C(=O)NC2(CCCC2)C1=O | -9.82% (inactive) |  |
| CCC1CCCCN1C(=O)Cn1c(=O)n(CCCCCC(=O)NCc2ccccc2)c(=O)c2sccc21 (centres undefined) |  | 13 µM (active) |
| COC(C[C@@H](O)C[C@@H](O)[C@H](C)OCc1ccccc1)OC | -4.64% (inactive) |  |
| COc1ccc(C(CNCC(=O)Nc2ccccc2F)N(C)C)cc1 (centres undefined) | 6.62% (inactive) |  |
| CCOC(=O)CC(=O)CSc1nc(-c2ccccc2)cc(-c2ccc(Cl)cc2)c1C#N | -20% (inactive) |  |
| Cc1ccccc1CNC(=O)CCCn1nc(C)c2sc3ccccc3c2c1=O |  | 20.6 µM (active) |
| CC(C)CCn1cnc2c1c(=O)n(CC(=O)NC(N)=O)c(=O)n2Cc1ccccc1 | 5.92% (inactive) |  |
| CCN(CC(=O)Nc1ccc(NC(C)=O)cc1)C(=O)C1CC(=O)N(c2ccc3c(c2)OCCO3)C1 (centres undefined) | -28.8% (inactive) |  |
| Cc1cc(C(=O)N/N=C/c2ccccc2[N+](=O)[O-])c(C)o1 | -20.6% (inactive) |  |
| COC(=O)C1(S(=O)(=O)C2(C(=O)OC)CCCC2)CCCC1 | -4.39% (inactive) |  |
| CCOC(=O)CN1C(C(=O)c2ccccc2)=C(OC(=O)C(C)(C)C)c2ccccc2S1(=O)=O |  | 14.6 µM (active) |
| COc1ccc(NS(=O)(=O)c2ccc(NC(=S)NC(=O)CC(C)C)cc2)cc1 |  | 18.4 µM (active) |
| Cc1ccc(N2CC(C(=O)Nc3cc(Cl)ccc3-n3cncn3)CC2=O)cc1 (centres undefined) | -23.3% (inactive) |  |
| N#CCC(=O)NC1CCC(CC2CCC(NC(=O)CC#N)CC2)CC1 (centres undefined) | 4.54% (inactive) |  |
| Cc1nnc(NC(=O)/C=C/c2ccco2)s1 | -3.69% (inactive) |  |
| CCOc1ccc(C(C(=O)NCCOC)N(CCOC)C(=O)CCC(=O)Nc2ccccn2)cc1 (centres undefined) | -22.5% (inactive) |  |
| CCCCNC(=O)C1CCCNC1=O (centres undefined) | -7.1% (inactive) |  |
| Cc1cc(C)n(CCNCc2c(C(=O)N3C[C@@H](C)O[C@@H](C)C3)nc3ccc(Cl)cn23)n1 | -0.569% (inactive) |  |
| COc1ccc(-c2[nH][nH]c(=O)c2NC(=O)c2ccc([N+](=O)[O-])cc2)cc1 | 4.8% (inactive) |  |
| O=C(Nc1cccnc1)c1ccc2c(c1)OCO2 | -29.5% (inactive) |  |
| CC(C)(C)CC(=O)Nc1nnc(SCC(=O)NCc2cccs2)s1 | -21.9% (inactive) |  |
| CC(=O)Nc1ccc(S(=O)(=O)NNC(=O)CCc2ccccc2)cc1 | -3.77% (inactive) |  |
| CCSc1ccccc1C(=O)NCc1ccc(OC)cc1 | -8.91% (inactive) |  |
| CCOc1ccc2oc(C(=O)N(CC)CC(=O)Nc3ccc(NC(C)=O)cc3)c(C)c2c1 | -8.73% (inactive) |  |

| Compound | activity change, negative = growth inhibition | Potency |
| --- | --- | --- |
| N#Cc1ccc(OCC(=O)Nc2nc(-c3ccccn3)cs2)cc1 |  | 1.64 µM (active) |
| O=C(Nc1ccc(NC(=O)c2ccccc2F)cc1)c1ccccc1F | -0.0635% (inactive) |  |
| Cc1ccc(S(=O)(=O)NCC(=O)OCC(=O)N2CCc3ccccc32)cc1 | -22.6% (inactive) |  |
| Cc1ccc(C)c(NC(=S)NCC(c2cccnc2)N2CCOCC2)c1 (centres undefined) | -12.6% (inactive) |  |
| Cc1cc(=O)c2cc(C(=O)Nc3cccc(C)c3C)ccc2[nH]1 | -15.6% (inactive) |  |
| CN1C(=O)[C@H]2[C@@H](C3CC3)N3C(=O)CN(Cc4ccccc4)C(=O)[C@@]3(C)[C@H]2C1=O | 2.76% (inactive) |  |
| COC(=O)c1cc2occc2n1Cc1nc(-c2ccccc2C)oc1C | -19.5% (inactive) |  |
| Cc1c(NC(=O)C(C)Oc2cccc(Cl)c2)c(=O)n(-c2ccccc2)n1C (centres undefined) | -5.95% (inactive) |  |
| O=C(Nc1cc2ccccc2oc1=O)C1CCCCC1 | 3.65% (inactive) |  |
| O=C(CSc1ncn[nH]1)Nc1nc2c(F)c(F)c(F)cc2s1 | -26.3% (inactive) |  |
| CC(=O)Nc1ccc(Sc2ccccc2C(=O)N2CCCC2)cn1 | -18.6% (inactive) |  |
| CCC(C)N1CC(=O)N2Cc3[nH]c4ccccc4c3C[C@H]2C1=O (some centres undefined) | -16.6% (inactive) |  |
| Cc1cc(-c2cccs2)nc(-n2cccc2)n1 | -17.5% (inactive) |  |
| O=C(Nc1ccc(Cl)cc1)c1ccsn1 | -26% (inactive) |  |
| Cc1nc2ccccn2c(=O)c1NC(=O)c1cccs1 | 0.66% (inactive) |  |
| CCC(CC)NC(=O)/C=C/c1cccc([N+](=O)[O-])c1 | -26.5% (inactive) |  |
| COc1ccc(CCNS(=O)(=O)c2cn(C)nc2C)cc1 | 21.6% (inactive) |  |
| CCn1c(C(O)c2cc(OC)ccc2OC)nc2ccccc21 (centres undefined) | -0.141% (inactive) |  |
| COC(=O)c1cc(CNC(=O)CC(C)c2ccccc2)ccc1OC (centres undefined) | -11.8% (inactive) |  |
| O=C1C2C3C=CC(C3)C2C(=O)N1c1ccc(S(=O)(=O)Nc2nccs2)cc1 (centres undefined) | -7.53% (inactive) |  |
| CC(=O)c1ccc(NC(=O)N[C@@H](Cc2ccccc2)C(=O)O)cc1 | -2.61% (inactive) |  |
| Nc1nnc(C2CCCC2)s1 | 1.87% (inactive) |  |
| CS(=O)(=O)N1CCCC(C(=O)N2CCOCC2)C1 (centres undefined) | -15.6% (inactive) |  |
| COc1ccc(/C=C2/CCCc3ccccc3C2=O)cc1 |  | 5.8 µM (active) |
| Cc1ccc(-c2noc(CC(c3ccccc3)c3ccccc3)n2)cc1 | -11.5% (inactive) |  |
| COCCC(=O)N1CCC(Oc2ccc(C(=O)NCc3ccon3)cc2)CC1 | -24.7% (inactive) |  |

| Compound | activity change, negative = growth inhibition | Potency |
| --- | --- | --- |
| CCOC(=O)N1CCc2c(sc3c2C(=O)NC(c2ccccc2F)N3)C1 (centres undefined) |  | 16.4 µM (active) |
| Cc1cccc2c3c(ccc12)C1=C(C(=O)C3=O)C(C)CO1 (centres undefined) | -94.9% (inactive) |  |
| CN(C(=O)CN1C(=O)NC(C)(CCc2ccccc2)C1=O)c1ccccc1 (centres undefined) | -13% (inactive) |  |
| O=C(N/N=C/c1c[nH]c2ccccc12)c1cc2ccccc2o1 |  | 14.6 µM (active) |
| COCCCNc1nc2ccccc2nc1NS(=O)(=O)c1ccc(F)cc1 | -1.47% (inactive) |  |
| CC1Cc2ccccc2N1S(=O)(=O)c1ccc(Cl)nc1 (centres undefined) | -14.7% (inactive) |  |
| COCCN(CCOC)c1nc(N)c2c(N)nc3c(c2c1C#N)CC(=O)N3Cc1ccc(Cl)cc1 | -26.2% (inactive) |  |
| Cc1cccc(C(C)C)c1NC(=O)COC(=O)C1CC(=O)N(Cc2ccccc2)C1 (centres undefined) | -25.4% (inactive) |  |
| COc1cc2c(cc1OC)C(c1ccccc1Br)NC(=O)C2 (centres undefined) | 7.95% (inactive) |  |
| CCOc1ccc(C2=CC(c3ccccc3)n3ncnc3N2)cc1 (centres undefined) | -26.4% (inactive) |  |
| CCc1cccc(CC)c1NC(=O)COc1ccccc1C(=O)c1cc(C#N)c(=O)n(C2CCCCC2)c1 |  | 16.4 µM (active) |
| O=C(CCNS(=O)(=O)c1ccccc1)NCCCc1ccccc1 | 15.1% (inactive) |  |
| CN1CCN(C(=O)/C(=C\c2cccs2)NC(=O)c2cccs2)CC1 | -7.36% (inactive) |  |
| O=C(O)C1CC=CCC1C(=O)Nc1ccccc1C(=O)N1CCN(c2ccccc2)CC1 (centres undefined) |  | 20.6 µM (active) |
| N/C(=N\OC(=O)CCCC(=O)O)c1ncc(C(F)(F)F)cc1Cl | -2.03% (inactive) |  |
| O=C(/C=C/c1cc2c(cc1Br)OCO2)NCc1ccc(Cl)cc1 | -13.7% (inactive) |  |
| O=S(=O)(NCCc1ccccc1)c1ccccc1 | -22.6% (inactive) |  |
| CS(=O)(=O)Nc1cccc(-c2cncnc2Nc2ccccc2)c1 | -2.18% (inactive) |  |
| CCN(CC)CC1(O)CCN(C(=O)c2ccc(Cl)c(Cl)c2)CC1 | 5.55% (inactive) |  |
| COc1ccc(C(=O)OC(C)C(=O)NC2CCCC2)cc1S(=O)(=O)N1CCOCC1 (centres undefined) | 13.3% (inactive) |  |
| COC(=O)C(=Nc1ccccc1)/C(C(=O)C(=O)N(C)c1ccccc1)=C(\O)c1ccc(Cl)cc1 | -0.772% (inactive) |  |
| COc1ccccc1Oc1nc(-c2cccnc2)nc2ccccc12 |  | 20.6 µM (active) |
| CCN(CC)c1ccc(NC(=O)CN2C(=O)c3cccnc3Oc3ccc(Cl)cc32)c(C)c1 |  | 13 µM (active) |
| CCOc1ccc(-c2c(C)n([O-])c3c([n+]2=O)CCCC3)cc1 | -1.93% (inactive) |  |
| O=C(Nc1cccc2ccccc12)NC1CC1 | -14.7% (inactive) |  |
| CCC12CN3CC(CC)(CN(C1)C31C(=O)N(C)c3ccc(C)cc31)C2=O (centres undefined) | -22.5% (inactive) |  |
